Our source for the outcome and AC50 values is PubChem BioAssay (EPA / NIEHS).

Inconclusive results are not listed. Some structures have more than one record in an assay (separate samples or runs), and their calls can disagree. Active and inactive are the calls of the source. Rule for the calls, unless noted: active = hit-call score of the fitted dose curve at least 0.9, where 1 is the maximum; inconclusive = response in the unintended direction; inactive = score below 0.9.

Read-out in assay [1]: solute carrier (SLCO1B1), SLCO1B1 (gene 10599)
The assay is described as follows: LTEA_HepaRG_SLCO1B1: Life Technologies and Expression Analysis (LTEA) Assay for solute carrier (SLCO1B1) using HepaRG (AID 2283530; active = hit-call score of the fitted dose curve at least 0.9, where 1 is the maximum; inactive = score below 0.9). As to conditions: mRNA level, 48 h; actives raise or lower the signal. The essentials: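 Differentiated human HepaRG cells, plated 48 h, switched to serum-free induction medium and exposed in duplicate for 48 h to 8 half-log concentrations (top 100 uM) in 0.5% DMSO. SLCO1B1 mRNA by TaqMan qRT-PCR, normalized to ACTB/GAPDH/POLR2A.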

Read-out in assay [2]: sulfotransferase 2A1 (SULT2A1), SULT2A1 (gene 6822)
The experiment in a line: LTEA_HepaRG_SULT2A1: Life Technologies and Expression Analysis (LTEA) Assay for sulfotransferase 2A1 (SULT2A1) using HepaRG (AID 2283531; active = hit-call score of the fitted dose curve at least 0.9, where 1 is the maximum; inactive = score below 0.9). As to conditions: mRNA level, 48 h; actives raise or lower the signal. A digest of the protocol: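 Differentiated human HepaRG cells in serum-free induction medium were exposed for 48 h to eight half-log concentrations (top 100 uM, 0.5% DMSO). SULT2A1 mRNA was measured by qRT-PCR, normalized to ACTB, GAPDH and POLR2A, and fitted bidirectionally against DMSO.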

Read-out in assay [3]: Transforming Growth Factor (TGFA), TGFA (gene 7039)
The experiment in a line: LTEA_HepaRG_TGFA: Life Technologies and Expression Analysis (LTEA) Assay for Transforming Growth Factor (TGFA) using HepaRG (AID 2283532; active = hit-call score of the fitted dose curve at least 0.9, where 1 is the maximum; inactive = score below 0.9). As to conditions: mRNA level, 48 h; actives raise or lower the signal. A digest of the protocol:
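Differentiated HepaRG cells exposed 48 hours in serum-free induction medium, 0.5% DMSO vehicle, 8-point half-log series from 100 uM, in duplicate. TGFA mRNA by TaqMan qRT-PCR, normalised to ACTB, GAPDH, POLR2A; bidirectional fit versus DMSO.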

Read-out in assay [4]: Transforming Growth Factor (TGFB1), TGFB1 (gene 7040)
The experiment in a line: LTEA_HepaRG_TGFB1: Life Technologies and Expression Analysis (LTEA) Assay for Transforming Growth Factor (TGFB1) Transporter using HepaRG (AID 2283533; active = hit-call score of the fitted dose curve at least 0.9, where 1 is the maximum; inactive = score below 0.9). As to conditions: mRNA level, 48 h; actives raise or lower the signal. A digest of the protocol:
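Differentiated human HepaRG cells in serum-free induction medium were exposed in duplicate for 48 h to eight concentrations (top 100 uM, half-log steps, 0.5% DMSO). TGFB1 mRNA was quantified by qRT-PCR, normalized to ACTB, GAPDH, POLR2A, and fitted bidirectionally against DMSO.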

Read-out in assay [5]: TIMP1, TIMP1 (gene 7076)
The assay is described as follows: LTEA_HepaRG_TIMP1: Life Technologies and Expression Analysis (LTEA) Assay for TIMP1 using HepaRG (AID 2283534; active = hit-call score of the fitted dose curve at least 0.9, where 1 is the maximum; inactive = score below 0.9). As to conditions: mRNA level, 48 h; actives raise or lower the signal. A digest of the protocol:
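Differentiated human HepaRG cells in serum-free induction medium were exposed 48 h to chemicals (8 half-log concentrations, top 100 uM, 0.5% DMSO). TIMP1 mRNA was quantified by TaqMan qRT-PCR, normalized to ACTB/GAPDH/POLR2A; bidirectional fit versus DMSO.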

Read-out in assay [6]: Tumor necrosis factor receptor 1 (TNFRSF1A), TNFRSF1A (gene 7132)
The assay is described as follows: LTEA_HepaRG_TNFRSF1A: Life Technologies and Expression Analysis (LTEA) Assay for Tumor necrosis factor receptor 1 (TNFRSF1A) using HepaRG (AID 2283535; active = hit-call score of the fitted dose curve at least 0.9, where 1 is the maximum; inactive = score below 0.9). The conditions noted are these: mRNA level, 48 h; actives raise or lower the signal. The essentials: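 Differentiated human HepaRG cells were exposed in duplicate for 48 h in serum-free induction medium to eight concentrations (top 100 uM, half-log steps, 0.5% DMSO). TNFRSF1A mRNA was quantified by qRT-PCR, normalized to ACTB, GAPDH and POLR2A, then fitted bidirectionally against DMSO.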

Read-out in assay [7]: Thyroid Hormone Responsive (THRSP), THRSP (gene 7069)
The assay is described as follows: LTEA_HepaRG_THRSP: Life Technologies and Expression Analysis (LTEA) Assay for Thyroid Hormone Responsive (THRSP) using HepaRG (AID 2283536; active = hit-call score of the fitted dose curve at least 0.9, where 1 is the maximum; inactive = score below 0.9). The conditions noted are these: mRNA level, 48 h; actives raise or lower the signal. A digest of the protocol:
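Differentiated HepaRG cells treated 48 h in serum-free induction medium with 8 half-log concentrations up to 100 uM (0.5% DMSO), duplicates. THRSP mRNA by TaqMan qRT-PCR normalised to ACTB, GAPDH, POLR2A; bidirectional fit versus DMSO.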

Read-out in assay [8]: Cellular tumor antigen p53 (Homo sapiens) (UniProt P04637)
The assay is described as follows: LTEA_HepaRG_TP53: Life Technologies and Expression Analysis (LTEA) Assay for Tumor Protein P53 (TP53) using HepaRG (AID 2283537; active = hit-call score of the fitted dose curve at least 0.9, where 1 is the maximum; inactive = score below 0.9). The conditions noted are these: mRNA level, 48 h; actives raise or lower the signal. A digest of the protocol:
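Read-out is TP53 transcript level by microfluidic qRT-PCR, normalised to three housekeeping genes and fitted bidirectionally against DMSO. Human HepaRG cells received compounds for 48 h, highest concentration 100 uM.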

Read-out in assay [9]: UDP glucuronosyltransferase (UGT1A1), UGT1A1 (gene 54658)
The experiment in a line: LTEA_HepaRG_UGT1A1: Life Technologies and Expression Analysis (LTEA) Assay for UDP glucuronosyltransferase (UGT1A1) using HepaRG (AID 2283538; active = hit-call score of the fitted dose curve at least 0.9, where 1 is the maximum; inactive = score below 0.9). As to conditions: mRNA level, 48 h; actives raise or lower the signal. The essentials:
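HepaRG cells, 0.5% DMSO vehicle, 48 h exposure in serum-free induction medium to 8-point half-log series topping at 100 uM, in duplicate. UGT1A1 mRNA by Fluidigm qRT-PCR, normalized to ACTB/GAPDH/POLR2A; bidirectional fit versus DMSO.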

Read-out in assay [10]: X-box binding protein 1 (XBP1), XBP1 (gene 7494)
The assay is described as follows: LTEA_HepaRG_XBP1: Life Technologies and Expression Analysis (LTEA) Assay for X-box binding protein 1 (XBP1) using HepaRG (AID 2283540; active = hit-call score of the fitted dose curve at least 0.9, where 1 is the maximum; inactive = score below 0.9). The conditions noted are these: mRNA level, 48 h; actives raise or lower the signal. The essentials: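 Differentiated human HepaRG cells in serum-free induction medium were exposed in duplicate for 48 h to eight half-log concentrations up to 100 uM in 0.5% DMSO. XBP1 mRNA was quantified by qRT-PCR, normalised to ACTB, GAPDH and POLR2A, with bidirectional fitting against DMSO.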

Assay [11] can be described thus: LTEA_HepaRG_LDH_cytotoxicity: Cytotoxicity Assessment in the Life Technologies and Expression Analysis (LTEA) Assay (AID 2283563). A digest of the protocol: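 Differentiated human HepaRG cells, plated 48 h beforehand, were switched to serum-free induction medium and exposed for 48 h to eight half-log concentrations (top 100 uM) in 0.5% DMSO. LDH was measured in spent medium; activity was fitted relative to DMSO vehicle.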

The nature of assay [12]: ATG_XTT_Cytotoxicity: Cytotoxicity Assessment in the Attagene TRANS-FACTORIAL HepG2 Assay (AID 2283584). The essentials: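 HepG2 human liver cells, transiently transfected with multiple GAL4-UAS reporter units, were dosed and read at 24 h by XTT as cell number. Loss of signal was fitted relative to DMSO negative control baseline.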
In assay [13] the target is Cellular tumor antigen p53 (Homo sapiens) (UniProt P04637). The experiment in a line: TOX21_p53_BLA_p2_ratio: Tox21 HCT-116 p53 Agonism Beta-lactamase Assay, Ratio, Phase 2 (AID 2283592). A digest of the protocol:
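HCT116 cells carrying a p53-responsive beta-lactamase reporter were plated, incubated 5 h at 37C, then dosed with compounds in DMSO (217-fold dilution) for 16 h. CCF4-AM substrate was added for 2 h at room temperature; the 460/530 nm emission ratio gave gain-of-signal activity relative to DMSO.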

Assay [14] is described as follows: TOX21_p53_BLA_p3_viability: Viability Assessment in the Tox21 HCT-116 p53 Agonism Beta-lactamase Assay, Phase 3 (AID 2283593).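 Note: cells exposed to compound for 16 h before reading.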 A digest of the protocol: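 HCT116 cells, 4000/well, dosed 5 h after plating by pin transfer (217-fold dilution from DMSO stock) and incubated 16 h at 37C, 5% CO2. Viability read as ATP luminescence with CellTiter-Glo after 30 min at room temperature.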

Assay [15] can be described thus: TOX21_p53_BLA_p4_viability: Viability Assessment in the Tox21 HCT-116 p53 Agonism Beta-lactamase Assay, Phase 4 (AID 2283597).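 Note: hits lower the luminescence signal meaning cytotoxicity.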 A digest of the protocol:
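HCT116 p53-bla cells (4000/well) rested 5 h at 37C, then received compounds in DMSO (217-fold dilution) for 16 h at 37C, 5% CO2. CellTiter-Glo was added after the CCF4-AM read, and luminescence was read after 30 min at room temperature.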

The target in assay [16] is Cellular tumor antigen p53 (Homo sapiens) (UniProt P04637). The assay is described as follows: TOX21_p53_BLA_p5_ratio: Tox21 HCT-116 p53 Agonism Beta-lactamase Assay, Ratio, Phase 5 (AID 2283599). A digest of the protocol:
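HCT-116 p53-bla cells (4000/well) plated 5 h, dosed with compound (217-fold DMSO dilution) for 16 h at 37 C; CCF4-AM substrate 2 h at room temperature. Activity is the 460/530 nm emission ratio (405 nm excitation), fitted in gain-of-signal direction versus DMSO.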

The nature of assay [17]: TOX21_p53_BLA_p5_viability: Viability Assessment in the Tox21 HCT-116 p53 Agonism Beta-lactamase Assay, Phase 5 (AID 2283600). A digest of the protocol: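 Cells were plated at 4000/well, rested 5 h at 37C, then given compounds in DMSO (217-fold dilution) for 16 h at 37C, 5% CO2. Following the CCF4-AM beta-lactamase read, CellTiter-Glo was added and luminescence was read after 30 min at room temperature.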

The target of assay [18] is Cellular tumor antigen p53 (Homo sapiens) (UniProt P04637). The experiment in a line: TOX21_p53_BLA_p4_ratio: Tox21 HCT-116 p53 Agonism Beta-lactamase Assay, Ratio, Phase 4 (AID 2283601). The essentials: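 HCT-116 p53 beta-lactamase reporter cells (4000/well) preincubated 5 h, then compound (217-fold dilution of DMSO stock) for 16 h at 37C. CCF4-AM substrate added 2 h at room temperature; 460/530 nm emission ratio fitted upward versus DMSO.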
Chain of Cellular tumor antigen p53 (Homo sapiens) (P04637 whole entry, looked up): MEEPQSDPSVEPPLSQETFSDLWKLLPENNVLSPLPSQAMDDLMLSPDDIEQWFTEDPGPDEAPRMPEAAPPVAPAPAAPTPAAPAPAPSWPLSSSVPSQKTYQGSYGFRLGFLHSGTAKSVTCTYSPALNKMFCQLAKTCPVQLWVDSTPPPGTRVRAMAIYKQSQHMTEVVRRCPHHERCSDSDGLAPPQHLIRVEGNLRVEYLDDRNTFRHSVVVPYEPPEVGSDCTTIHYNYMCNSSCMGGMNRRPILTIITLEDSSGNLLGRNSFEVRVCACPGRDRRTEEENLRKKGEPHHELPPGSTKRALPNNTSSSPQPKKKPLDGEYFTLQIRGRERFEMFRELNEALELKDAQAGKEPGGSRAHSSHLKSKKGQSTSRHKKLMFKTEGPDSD

`O=C(O)COc1ccc(Cl)cc1Cl`: the call in assay [1], in [2], in assay [3], in assay [4], in assay [5] and in assay [6] was inactive. Further, the outcome in assay [7], in assay [8], in assay [9], in [10], in assay [11] and in assay [12] was inactive. The result in assay [13], in [14], in assay [15], in [16], in assay [17] and in assay [18] was inactive. In addition, the AC50 in assay [18] was 0.000116 µM (active).

With `CC1(C)C(C=C(Cl)Cl)C1C(=O)OC(C#N)c1ccc(F)c(Oc2ccccc2)c1` (configuration not stated), the molecule was classed as inactive in [1], in assay [3], in assay [4], in assay [5], in [6] and in assay [7]. Also, the molecule was called inactive in assay [8], in [10], in assay [11], in assay [12], in assay [13] and in assay [14]. Besides, the result in [15], in assay [16], in assay [17] and in assay [18] was inactive. The half-maximal activity concentration (AC50) was 50 µM (active) in assay [2] and 10.2 µM (active) in assay [9].
